# From PubChem BioAssay (NCI)
# About 83,000 compounds went through this panel and 20% of them were active in at least one assay; those are over-represented in the sample as a whole.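 Cells were grown in 96-well plates and exposed to the test compound at a single concentration for 48 hours; results are reported as percent growth, with values below 10 considered active.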 A number with no mark means an inactive call. Calls of active or inactive are those of the source.
# Key:
# Assay in all cases: NCI-60 one-dose screen, 48 h (100 = growth as untreated, 0 = no growth, -100 = all killed)
# Details in all cases: 10 µM unless noted
# HCT-15 colon = system: HCT-15 colon
# HT29 colon = system: HT29 colon
# SNB-75 CNS = system: SNB-75 CNS
# SNB-19 CNS = system: SNB-19 CNS
# U251 CNS = system: U251 CNS
# PC-3 prostate = system: PC-3 prostate
# SK-MEL-5 melanoma = system: SK-MEL-5 melanoma
# UACC-62 melanoma = system: UACC-62 melanoma
# LOX IMVI melanoma = system: LOX IMVI melanoma
# SK-MEL-28 melanoma = system: SK-MEL-28 melanoma
# SK-MEL-2 melanoma = system: SK-MEL-2 melanoma
# EKVX NSCLC = system: EKVX NSCLC
# SN12C renal = system: SN12C renal
# TK-10 renal = system: TK-10 renal
# ACHN renal = system: ACHN renal
# CAKI-1 renal = system: CAKI-1 renal
# A498 renal = system: A498 renal
# CCRF-CEM leukemia = system: CCRF-CEM leukemia
# MOLT-4 leukemia = system: MOLT-4 leukemia
# UO-31 renal = system: UO-31 renal
Structure (SMILES),growth (HCT-15 colon),growth (HT29 colon),growth (SNB-75 CNS),growth (SNB-19 CNS),growth (U251 CNS),growth (PC-3 prostate),growth (SK-MEL-5 melanoma),growth (UACC-62 melanoma),growth (LOX IMVI melanoma),growth (SK-MEL-28 melanoma),growth (SK-MEL-2 melanoma),growth (EKVX NSCLC),growth (SN12C renal),growth (TK-10 renal),growth (ACHN renal),growth (CAKI-1 renal),growth (A498 renal),growth (CCRF-CEM leukemia),growth (MOLT-4 leukemia),growth (UO-31 renal)
Cc1cc(C)c2c(=O)[nH]c(SCC(=O)Nc3cccc(S(=O)(=O)N(C)C)c3)nc2n1,119%,104%,90.7%,95.9%,108%,95.4%,113%,98.3%,101%,126%,96.5%,93.3%,109%,98.4%,108%,107%,104%,89.1%,96.1%,–
CNC(=O)c1cc(Oc2ccc3c(c2)sc2nc(-c4ccc(Cl)cc4)cn23)ccn1,83.6%,105%,47.9%,54%,69.5%,78.8%,87.4%,85.1%,87.4%,104%,116%,80.9%,95.9%,110%,79.3%,78.8%,88.8%,93.6%,93%,–
ClC1=C(Cl)C(Cl)=C(Cl)C1=Cc1ccc(Cl)cc1Cl,-56.5% (active),10.1%,-45.6% (active),-6.26% (active),-75.1% (active),-16.5% (active),-88.1% (active),-29% (active),-95% (active),-28.5% (active),-2.84% (active),-19.8% (active),-31.1% (active),-5.11% (active),-75.7% (active),-41.2% (active),-89.6% (active),3.34% (active),4.59% (active),–
COc1ccc(-c2nnc(COc3ccc(NC(=O)Nc4ccc(Cl)c(C(F)(F)F)c4)cc3F)o2)cc1,8.08% (active),9.28% (active),15.6%,21.7%,-26.6% (active),-8.78% (active),12.3%,19.2%,1.05% (active),1.13% (active),-7.3% (active),–,21.2%,35%,-23.2% (active),4.77% (active),-1.59% (active),0.195% (active),2.69% (active),2.2% (active)
Cc1cc(Nc2nc(-c3ccc(F)cc3)nc3ccccc23)n[nH]1,33.9%,22.5%,-21% (active),80.2%,88.4%,56.5%,73.7%,40.8%,32.6%,56.3%,27.7%,–,61.6%,32.6%,39.4%,-7.57% (active),1.89% (active),44.5%,64.1%,32%
COc1cc(CCn2nnc3c(NCCCCO)ncnc32)cc(OC)c1,102%,112%,84.4%,106%,99.5%,88.3%,99.1%,104%,102%,109%,124%,–,102%,119%,106%,92.7%,89%,95%,112%,86.4%
CCN(Cc1ccc(CN(CC)C(=O)C(Cl)(Cl)Cl)cc1)C(=O)C(Cl)(Cl)Cl,94.2%,77.5%,87.7%,106%,91.6%,64.9%,71.2%,82.7%,78.3%,96.2%,89%,68.3%,97.8%,96.1%,–,–,82.6%,–,29.9%,78.7%
CC(Br)C(Br)c1cc2c(cc1Br)OCO2 (stereo not given),101%,96%,78.2%,111%,93.1%,79.2%,104%,108%,96.2%,105%,91.4%,93.8%,110%,96.6%,93.2%,84%,99.3%,99.6%,94.7%,–
